# Results reported in PubChem BioAssay (NCATS).
# Where “and” joins values, the source holds several entries; their conditions need not be identical. Equal entries are not always repeated. A number with no mark means an inactive call. Results filed as inconclusive are left out. Entries that show only a call come without a potency. Calls of active or inactive are those of the source. Unless noted, the call rests on the fitted dose curve; in most records, active means well fitted curve in the direction sought with a large enough effect; inconclusive means small, poorly fitted or top-dose-only effect, or another doubt; inactive means no such curve, though single readings can be large; an effect the other way counts as inactive or inconclusive.
# Key:
# [1] = qHTS for Activators of Parkin Expression: LOPAC Validation Assay (FLuc Reporter) (AID 720573); details: Cell line, PRKN promoter firefly luciferase reporter, vehicle wells = 0, positive control = 100%; series mostly up to 46.1 µM
# How it was run: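 FLuc luminescence read-out from a neuronal line expressing a Parkin-promoter-driven coincidence reporter. Cells treated 24 h at 37 C, 5% CO2 with compounds at 7 concentrations; signal increase normalized to DMSO and positive control.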
# [2] = qHTS assay for small molecule agonists of the antioxidant response element (ARE) signaling pathway measured by Nrf2-dependant transcriptional activity - cell viability counter screen (AID 720653; active means well fitted curve in the direction sought with a large enough effect in the repeat runs; an effect the other way counts as inactive or inconclusive); details: ARE-bla HepG2 viability, CellTiter-Glo ATP luminescence, 16 h; max response: stronger effect = lower value
# How it was run: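 ARE-bla HepG2 cells (2,000/well) rested 5 hrs at 37C/5% CO2, then exposed to compounds in DMSO for 16 hrs. Viability was read in the same wells as intracellular ATP by luminescence, 30 min at room temperature after reagent addition.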
# [3] = biological target: T1, Hexokinase-4 (Homo sapiens) + Glucokinase regulatory protein (Homo sapiens) (UniProt P35557+Q14397); test: qHTS assay for inhibitors of recombinant human GCK-GKRP interaction: ADP-Glo assay (AID 743206); details: ADP-Glo luminescence, 60 min, 0% = vehicle-only wells with enzyme present; series mostly up to 76.9 µM
# T1 sequence (P35557 whole entry, looked up): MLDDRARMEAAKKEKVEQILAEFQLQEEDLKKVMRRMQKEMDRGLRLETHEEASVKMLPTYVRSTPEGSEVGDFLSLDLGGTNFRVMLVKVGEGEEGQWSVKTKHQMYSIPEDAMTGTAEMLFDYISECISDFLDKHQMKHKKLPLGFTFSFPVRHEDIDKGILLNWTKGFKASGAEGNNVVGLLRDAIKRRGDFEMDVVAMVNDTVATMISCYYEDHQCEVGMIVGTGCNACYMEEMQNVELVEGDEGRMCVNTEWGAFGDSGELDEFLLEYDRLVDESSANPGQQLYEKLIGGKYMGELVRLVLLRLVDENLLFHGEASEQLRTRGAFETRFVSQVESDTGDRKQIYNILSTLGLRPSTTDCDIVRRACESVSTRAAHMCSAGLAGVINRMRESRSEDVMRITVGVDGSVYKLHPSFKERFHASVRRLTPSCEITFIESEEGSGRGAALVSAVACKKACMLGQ
# T1 sequence (Q14397 whole entry, looked up): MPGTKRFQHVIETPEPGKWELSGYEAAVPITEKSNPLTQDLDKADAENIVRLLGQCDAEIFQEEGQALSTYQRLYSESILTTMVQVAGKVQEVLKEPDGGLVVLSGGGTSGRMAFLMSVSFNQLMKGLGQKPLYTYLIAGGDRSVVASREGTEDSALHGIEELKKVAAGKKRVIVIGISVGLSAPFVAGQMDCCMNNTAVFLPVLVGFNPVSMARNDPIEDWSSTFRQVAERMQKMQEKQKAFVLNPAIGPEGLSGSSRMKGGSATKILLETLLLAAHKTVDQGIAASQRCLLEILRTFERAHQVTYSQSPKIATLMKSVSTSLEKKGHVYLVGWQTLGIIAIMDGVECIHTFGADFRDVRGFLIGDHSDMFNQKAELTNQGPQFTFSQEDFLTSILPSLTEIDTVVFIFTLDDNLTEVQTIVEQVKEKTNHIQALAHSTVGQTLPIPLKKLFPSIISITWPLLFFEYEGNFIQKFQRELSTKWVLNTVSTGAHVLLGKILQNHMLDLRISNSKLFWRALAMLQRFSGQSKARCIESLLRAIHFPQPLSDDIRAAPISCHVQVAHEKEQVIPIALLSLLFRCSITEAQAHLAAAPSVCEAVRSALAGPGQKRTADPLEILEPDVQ
# How it was run: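 GST-GCK and FLAG-GKRP (15 nM each in the dispensed mix, with 2 uM S6P) react with 0.4 mM ATP and 5 mM glucose (final) in Hepes pH 7.6 for 60 min at room temperature. ADP is measured by ADP-Glo luminescence.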
# [4] = biological target: T1, Hexokinase-4 (Homo sapiens) + Glucokinase regulatory protein (Homo sapiens); test: qHTS assay for inhibitors of recombinant human GCK-GKRP interaction: HTRF assay (AID 743207); details: recombinant GCK-GKRP HTRF binding, 60 min, with sorbitol-6-phosphate; series mostly up to 57.5 µM; further: potency means the concentration at half of the fitted maximal effect
# How it was run: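 HTRF read-out (ex 320 nm; 615/665 nm emission) after 60 min RT equilibration of 5 nM GST-GCK, 5 nM FLAG-GKRP, 2 uM S6P, compound and anti-FLAG/anti-GST detection antibodies; signal normalized between DMSO wells with and without GCK.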
# [5] = qHTS Assay for Identifying Gametocytocidal Compounds (AID 743244); further: potency means the concentration at half of the fitted maximal effect;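 on max response: actives lower the fluorescent signal which means gametocytes are killed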; details: P. falciparum 3D7 stage III-V gametocytes, alamarBlue, 72 h; max response: stronger effect = lower value
# How it was run: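 Using 20,000 stage III–V 3D7 gametocytes per well, compounds were incubated 72 h under 37 °C/5% CO2. Viability was then assessed by 24 h alamarBlue reduction, measured fluorometrically at 525/598 nm.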
# [6] = qHTS assay for cell viability of HEK293 cells (AID 743288); details: ATP luminescence (CellTiter-Glo), 18 h; max response: stronger effect = lower value; further: nearly all actives have a fitted effect of over 50% in size
# How it was run: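 Environmental chemicals tested in qHTS format against parental HEK293 cells; 18 h treatment, 37 C; read-out ATP luminescence (CellTiter-Glo), 30 min RT development.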
# [7] = qHTS assay for cell viability of the p53RE-bla HCT-116 cell line (AID 743292); details: p53RE-bla HCT-116 viability, ATP luminescence, 16 h; series mostly up to 95 µM; further: nearly all actives have a fitted effect of over 55% in size
# How it was run: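 ATP-based luminescent viability (CellTiter-Glo, 30 min RT) after 16 h compound treatment at 37 C of p53RE-bla HCT-116 cells, seeded at 4,000 cells/well and rested 5 h before dosing.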
# [8] = qHTS assay for small molecule agonists of the antioxidant response element (ARE) signaling pathway measured by Nrf2-dependant transcriptional activity (AID 720636; active means well fitted curve in the direction sought with a large enough effect in the repeat runs; an effect the other way counts as inactive or inconclusive); details: ARE-luc HepG2, Nrf2 luciferase reporter, 16 h; series mostly up to 92.4 µM
# How it was run: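 Nrf2-dependent transcription read as ONE-Glo luciferase signal from ARE-luc HepG2 reporter cells after 16 hr compound treatment at 37 C, 5% CO2, in assay medium with 1% dialyzed FBS.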
# [9] = biological target: T1, Hexokinase-4 (Homo sapiens) + Glucokinase regulatory protein (Homo sapiens); test: qHTS assay for inhibitors of recombinant human GCK-GKRP interaction: Diaphorase-coupled assay (AID 743205); details: G6PDH/diaphorase resorufin fluorescence; series mostly up to 57.5 µM
# How it was run: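 Resorufin fluorescence (525/590 nm), read each minute over 30 min, reports GCK activity coupled via G6PDH and diaphorase. Reaction: 10 nM GST-GCK, 10 nM FLAG-GKRP, 5 mM glucose, 0.4 mM ATP, 0.15 mM NADP+, 0.1 mM resazurin.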
Compound,outcome [1],max response [2],outcome [3],Potency [4],max response [5],max response [6],outcome [7],outcome [8],outcome [9],Potency [5]
Cc1ccc(S(=O)(=O)NC(=O)NN2CCCCCC2)cc1,inactive,1.34%,inactive,inactive,-5.27% and 9.03%,-0.908%,inactive,,,
C[C@]12CCC(=O)C=C1CC[C@@H]1[C@@H]2C(=O)C[C@@]2(C)[C@H]1CC[C@]2(O)C(=O)CO,inactive,-5.48%,inactive,inactive,-0.251% and -12.4%,-1.33%,inactive,inactive,inactive,
CC(C)(C)c1ccc(C(=O)CCCN2CCC(OC(c3ccccc3)c3ccccc3)CC2)cc1,inactive,,inactive,inactive,,,,,inactive,
CCN(CC)CCCN(c1ccccc1)C1Cc2ccccc2C1,inactive,,inactive,inactive,,,,,inactive,
COC(=O)C1=C(C)NC(C)=C(C(=O)OC(C)(C)CN(C)CCC(c2ccccc2)c2ccccc2)C1c1cccc([N+](=O)[O-])c1 (stereo not drawn),inactive,,inactive,inactive,7.33% and 12.6%,,,,inactive,
CN(C)CCCN1c2ccccc2Sc2ccccc21,inactive,,inactive,inactive,,,,,inactive,
COc1cc(C(=O)OCCCN2CCCN(CCCOC(=O)c3cc(OC)c(OC)c(OC)c3)CC2)cc(OC)c1OC,inactive,,inactive,inactive,-8.17% and 18.7%,,,,inactive,
CC(C)[N+](C)(CCOC(=O)C1c2ccccc2Oc2ccccc21)C(C)C,inactive,,inactive,inactive,-5.05% and 11.3%,,,,inactive,
CN(C(=O)CCCOc1ccc2[nH]c(=O)ccc2c1)C1CCCCC1,inactive,,inactive,inactive,-2.24% and 11%,,,,inactive,
C[C@H](CS)C(=O)N1CCC[C@H]1C(=O)O,inactive,,inactive,inactive,-9.05% and 12%,,,,inactive,
c1cnc(N2CCN(Cc3ccc4c(c3)OCO4)CC2)nc1,inactive,,inactive,inactive,1.5%,,,,inactive,
FC(F)(F)c1ccccc1-n1ccnc1,inactive,,inactive,inactive,18.2% and -13.7%,,,,inactive,
CN1C(=O)CC[C@H]1c1cccnc1,inactive,,inactive,inactive,3.71% and 23.6%,,,,inactive,
CCNC(=O)N1CCN(CCCC(c2ccc(F)cc2)c2ccc(F)cc2)CC1,inactive,,inactive,inactive,-23% and -10.4%,,,,inactive,
NC(=O)c1ncn([C@@H]2O[C@H](CO)[C@@H](O)[C@H]2O)c1O,inactive,,inactive,inactive,13.6%,,,,inactive,
CO[C@@]1(NC(=O)CSCC#N)C(=O)N2C(C(=O)O)=C(CSc3nnnn3C)CS[C@@H]21,inactive,,inactive,inactive,0.458% and 21.8%,,,,inactive,
CNCCC(Oc1ccccc1OC)c1ccccc1 (stereo not drawn),inactive,,inactive,inactive,19.3%,,,,inactive,
COC(=O)[C@@H](N)Cc1ccc(O)c(O)c1,inactive,,inactive,inactive,43.3%,,,,inactive,
CC1=C(C)C(=O)C(CCCCC#CCCCC#CCO)=C(C)C1=O,inactive,,inactive,inactive,,,,,inactive,14.1 µM (active)
CNC1(C)C2CCC(C2)C1(C)C (stereo not drawn),inactive,,inactive,inactive,12.1% and 8.7%,,,,inactive,
NC/C=C/C(=O)O,inactive,,inactive,inactive,18.4% and 29.6%,,,,inactive,
Nc1c2c(nc3ccccc13)CCCC2O (stereo not drawn),inactive,,inactive,inactive,-3.49% and -6.56%,,,,inactive,
CN(C)[C@@H]1C(=O)C(C(N)=O)=C(O)[C@@]2(O)C(=O)C3=C(O)c4c(O)ccc(Cl)c4[C@@H](O)[C@H]3C[C@@H]12,inactive,,inactive,12.6 µM (active),-7.62% and 22.4%,,,,inactive,
COCC(=O)O[C@]1(CCN(C)CCCc2nc3ccccc3[nH]2)CCc2cc(F)ccc2[C@@H]1C(C)C,inactive,,inactive,inactive,,,,,inactive,2.64 µM (active) and 1.41 µM (active)
C[N+](C)(C)CCOC(=O)CCC(=O)OCC[N+](C)(C)C,inactive,,inactive,inactive,0.123% and 29.2%,,,,inactive,
O=C(CCCN1CCC(O)(c2cccc(C(F)(F)F)c2)CC1)c1ccc(F)cc1,inactive,,inactive,inactive,20%,,,,inactive,
